Over roughly 16,000 sequences, “rpm ratio (pull-down/input)” has its median near 0.5; the highest 2% begin near 5.5. The entries come from a sample that favours the highest values as a whole.

The assay has as its target T1, MBP-FoxP3dN (Mus musculus, UniProt Q99JB6 188-423).
T1 sequence: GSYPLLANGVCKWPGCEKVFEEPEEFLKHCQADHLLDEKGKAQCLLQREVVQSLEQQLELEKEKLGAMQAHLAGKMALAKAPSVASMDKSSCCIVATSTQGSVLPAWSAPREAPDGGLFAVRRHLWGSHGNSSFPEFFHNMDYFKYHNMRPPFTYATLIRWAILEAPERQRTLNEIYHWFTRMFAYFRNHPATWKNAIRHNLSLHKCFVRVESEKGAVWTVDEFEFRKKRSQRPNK
Description: PD-seq (MBP pull-down with sequencing); 20 mM Tris-HCl pH 7.5, 100 mM NaCl, 1.5 mM MgCl2, 0.4 uM protein, 0.1 uM dsDNA library, 30 min, room temperature, amylose pull-down; high values mean tight binding. To be noted: protein: recombinant; tags: His6-MBP; chain copies: 2; dsDNA, one strand shown. Summed up:
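Binding is the reads-per-million enrichment of pull-down relative to input, pooled across replicates. For this, 0.4 µM His6-MBP-tagged mouse FoxP3 or FoxP1 fragment lacking the N-terminus, made in E. coli, was incubated with 0.1 µM Klenow-filled double-stranded degenerate DNA library for 30 min at room temperature in Tris pH 7.5 buffer with NaCl and MgCl2. Complexes bound to amylose resin were washed three times before proteinase K released the DNA for PCR barcoding and Illumina sequencing.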
Regarding “GATGATTGTTCTCCCAGCTGATGAATTTAGCCCATCGAGTAAACAAATTTTCCTAATCTTTCTGTTCAAGCGCCATCTAC”, the binding signal was 1.28 RPM ratio (pull-down/input). Under “GATGATTGTTCTCCCAGCTGATGAATTCGCGGCATCGAGTAAACAAATTTTCCTAATCTTTCTGTTCAAGCGCCATCTAC” stands 0.76 RPM ratio (pull-down/input).

For “GATGATTGTTCTCCCAGCTGATGAATTCGCGGAGTCGAGTAAACAAATTTTCCTAATCTTTCTGTTCAAGCGCCATCTAC”, the binding signal is 0.23 RPM ratio (pull-down/input). In the case of “GATGATTGTTCTCCCAGCTGATGAATTAACGCATTCGAGTAAACAAATTTTCCTAATCTTTCTGTTCAAGCGCCATCTAC”, the binding signal was 6.02 RPM ratio (pull-down/input). Under “GATGATTGTTCTCCCAGCTGATGAATTCTTCTGCTCGAGTAAACAAATTTTCCTAATCTTTCTGTTCAAGCGCCATCTAC” stands 0.236 RPM ratio (pull-down/input).

Take “GATGATTGTTCTCCCAGCTGATGAATTCGGAACGTCGAGTAAACAAATTTTCCTAATCTTTCTGTTCAAGCGCCATCTAC”: the binding signal is 0.297 RPM ratio (pull-down/input). As for “GATGATTGTTCTCCCAGCTGATGAATTGTTAGATTCGAGTAAACAAATTTTCCTAATCTTTCTGTTCAAGCGCCATCTAC”, the binding signal was 0.635 RPM ratio (pull-down/input).

Take “GATGATTGTTCTCCCAGCTGATGAATTGAGCACGTCGAGTAAACAAATTTTCCTAATCTTTCTGTTCAAGCGCCATCTAC”: the binding signal is 0.919 RPM ratio (pull-down/input).

For “GATGATTGTTCTCCCAGCTGATGAATTGTGCATGTCGAGTAAACAAATTTTCCTAATCTTTCTGTTCAAGCGCCATCTAC”, the binding signal is 7.05 RPM ratio (pull-down/input). For “GATGATTGTTCTCCCAGCTGATGAATTGTGTATGTCGAGTAAACAAATTTTCCTAATCTTTCTGTTCAAGCGCCATCTAC”, the binding signal is 5.84 RPM ratio (pull-down/input). Under “GATGATTGTTCTCCCAGCTGATGAATTATGTATATCGAGTAAACAAATTTTCCTAATCTTTCTGTTCAAGCGCCATCTAC” stands 5.96 RPM ratio (pull-down/input); under “GATGATTGTTCTCCCAGCTGATGAATTTGGTTAATCGAGTAAACAAATTTTCCTAATCTTTCTGTTCAAGCGCCATCTAC”, 0.489 RPM ratio (pull-down/input); under “GATGATTGTTCTCCCAGCTGATGAATTGGGCATTTCGAGTAAACAAATTTTCCTAATCTTTCTGTTCAAGCGCCATCTAC”, 5.5 RPM ratio (pull-down/input).

Regarding “GATGATTGTTCTCCCAGCTGATGAATTAATGAATTCGAGTAAACAAATTTTCCTAATCTTTCTGTTCAAGCGCCATCTAC”, the binding signal was 0.682 RPM ratio (pull-down/input). Under “GATGATTGTTCTCCCAGCTGATGAATTGGTGCTTTCGAGTAAACAAATTTTCCTAATCTTTCTGTTCAAGCGCCATCTAC” stands 1.06 RPM ratio (pull-down/input); under “GATGATTGTTCTCCCAGCTGATGAATTATGATTATCGAGTAAACAAATTTTCCTAATCTTTCTGTTCAAGCGCCATCTAC”, 3.53 RPM ratio (pull-down/input); under “GATGATTGTTCTCCCAGCTGATGAATTTAAGTGCTCGAGTAAACAAATTTTCCTAATCTTTCTGTTCAAGCGCCATCTAC”, 0.628 RPM ratio (pull-down/input). As for “GATGATTGTTCTCCCAGCTGATGAATTTGTGGTGTCGAGTAAACAAATTTTCCTAATCTTTCTGTTCAAGCGCCATCTAC”, the binding signal is 6.2 RPM ratio (pull-down/input). As for “GATGATTGTTCTCCCAGCTGATGAATTTATCCGTTCGAGTAAACAAATTTTCCTAATCTTTCTGTTCAAGCGCCATCTAC”, the figure is 0.58 RPM ratio (pull-down/input); as for “GATGATTGTTCTCCCAGCTGATGAATTTCTGTTTTCGAGTAAACAAATTTTCCTAATCTTTCTGTTCAAGCGCCATCTAC”, 1.13 RPM ratio (pull-down/input). As for “GATGATTGTTCTCCCAGCTGATGAATTTGCATGTTCGAGTAAACAAATTTTCCTAATCTTTCTGTTCAAGCGCCATCTAC”, the figure is 3.83 RPM ratio (pull-down/input). Consider “GATGATTGTTCTCCCAGCTGATGAATTTGGCATTTCGAGTAAACAAATTTTCCTAATCTTTCTGTTCAAGCGCCATCTAC”, for which the binding signal was 6.16 RPM ratio (pull-down/input).

For “GATGATTGTTCTCCCAGCTGATGAATTATCAGAGTCGAGTAAACAAATTTTCCTAATCTTTCTGTTCAAGCGCCATCTAC”, the binding signal was 0.249 RPM ratio (pull-down/input). As for “GATGATTGTTCTCCCAGCTGATGAATTCCATAGATCGAGTAAACAAATTTTCCTAATCTTTCTGTTCAAGCGCCATCTAC”, the figure is 0.239 RPM ratio (pull-down/input); as for “GATGATTGTTCTCCCAGCTGATGAATTCCTTGCATCGAGTAAACAAATTTTCCTAATCTTTCTGTTCAAGCGCCATCTAC”, 0.828 RPM ratio (pull-down/input). Turning to “GATGATTGTTCTCCCAGCTGATGAATTGTTAAAATCGAGTAAACAAATTTTCCTAATCTTTCTGTTCAAGCGCCATCTAC”, the binding signal is 0.291 RPM ratio (pull-down/input).

For the sequence “GATGATTGTTCTCCCAGCTGATGAATTTATTATATCGAGTAAACAAATTTTCCTAATCTTTCTGTTCAAGCGCCATCTAC”, the binding signal was 2.18 RPM ratio (pull-down/input). For “GATGATTGTTCTCCCAGCTGATGAATTTGCCATCTCGAGTAAACAAATTTTCCTAATCTTTCTGTTCAAGCGCCATCTAC”, the binding signal is 2.56 RPM ratio (pull-down/input).

With “GATGATTGTTCTCCCAGCTGATGAATTGAATTACTCGAGTAAACAAATTTTCCTAATCTTTCTGTTCAAGCGCCATCTAC”, the binding signal is 1.28 RPM ratio (pull-down/input). As for “GATGATTGTTCTCCCAGCTGATGAATTCTTTGATTCGAGTAAACAAATTTTCCTAATCTTTCTGTTCAAGCGCCATCTAC”, the figure is 0.276 RPM ratio (pull-down/input); as for “GATGATTGTTCTCCCAGCTGATGAATTCCGCTGTTCGAGTAAACAAATTTTCCTAATCTTTCTGTTCAAGCGCCATCTAC”, 1.28 RPM ratio (pull-down/input); as for “GATGATTGTTCTCCCAGCTGATGAATTTCTGCAATCGAGTAAACAAATTTTCCTAATCTTTCTGTTCAAGCGCCATCTAC”, 3.01 RPM ratio (pull-down/input). For the sequence “GATGATTGTTCTCCCAGCTGATGAATTTTTCAGTTCGAGTAAACAAATTTTCCTAATCTTTCTGTTCAAGCGCCATCTAC”, the binding signal was 0.248 RPM ratio (pull-down/input).

Regarding “GATGATTGTTCTCCCAGCTGATGAATTTTTGTCATCGAGTAAACAAATTTTCCTAATCTTTCTGTTCAAGCGCCATCTAC”, the binding signal is 0.666 RPM ratio (pull-down/input). Under “GATGATTGTTCTCCCAGCTGATGAATTGTTTTAGTCGAGTAAACAAATTTTCCTAATCTTTCTGTTCAAGCGCCATCTAC” stands 1.21 RPM ratio (pull-down/input); under “GATGATTGTTCTCCCAGCTGATGAATTGCCATCATCGAGTAAACAAATTTTCCTAATCTTTCTGTTCAAGCGCCATCTAC”, 1.56 RPM ratio (pull-down/input).

For the origin of these results see paper PMC12820563, “FoxP3 forms a head-to-head dimer in vivo and stabilizes its multimerization on adjacent microsatellites”.
